Measured values: PubChem BioAssay (NCI)
About 83,000 compounds went through this panel and 20% of them were active in at least one assay; those are over-represented in the sample as a whole.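 Cell lines were cultured in 96-well plates, exposed to a single compound concentration, and assessed for percent growth 48 hours later.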 A number with no mark means an inactive call. Activity calls are given as the source filed them. The calls were made as follows: active = growth percent below 10; inactive = the rest.

Key:
Test in all cases: NCI-60 one-dose screen, 48 h (100 = growth as untreated, 0 = no growth, -100 = all killed)
Conditions in all cases: 10 µM unless noted
NCI-H23 lung = test system: NCI-H23 lung
NCI-H226 lung = test system: NCI-H226 lung
NCI-H322M lung = test system: NCI-H322M lung
HOP-62 NSCLC = test system: HOP-62 NSCLC
NCI-H460 lung = test system: NCI-H460 lung
NCI-H522 lung = test system: NCI-H522 lung
A549/ATCC NSCLC = test system: A549/ATCC NSCLC
786-0 renal = test system: 786-0 renal
COLO 205 colon = test system: COLO 205 colon
DU-145 prostate = test system: DU-145 prostate
MALME-3M melanoma = test system: MALME-3M melanoma
MDA-MB-231 breast = test system: MDA-MB-231 breast
RXF 393 renal = test system: RXF 393 renal
SF-268 CNS = test system: SF-268 CNS
SF-295 CNS = test system: SF-295 CNS
SF-539 CNS = test system: SF-539 CNS
UACC-257 melanoma = test system: UACC-257 melanoma
HCT-15 colon = test system: HCT-15 colon
M14 melanoma = test system: M14 melanoma
K-562 leukemia = test system: K-562 leukemia

What does the source list for `CCOC(=O)C(Cc1ccccc1)(C(=O)OCC)C(Br)C(=O)c1ccccc1` (configuration not stated)?
growth (NCI-H23 lung): 84.4%; growth (NCI-H226 lung): 88%; growth (NCI-H322M lung): 83.9%; growth (HOP-62 NSCLC): 95.6%; growth (NCI-H460 lung): 93%; growth (NCI-H522 lung): 22.5%; growth (A549/ATCC NSCLC): 80.2%; growth (786-0 renal): 50%; growth (COLO 205 colon): 63%; growth (DU-145 prostate): 93%; growth (MALME-3M melanoma): 54.2%; growth (MDA-MB-231 breast): 64.2%; growth (RXF 393 renal): 75.5%; growth (SF-268 CNS): 88%; growth (SF-295 CNS): 94.5%; growth (SF-539 CNS): 105%; growth (UACC-257 melanoma): 70.9%; growth (HCT-15 colon): 41.9%

What does the source list for `COC(=O)[C@]1(CCSC)N[C@H](c2cn(-c3ccccc3)nc2C)[C@@H]2C(=O)N(c3ccc(C)cc3)C(=O)[C@@H]21`?
growth (NCI-H23 lung): 100%; growth (NCI-H226 lung): 129%; growth (NCI-H322M lung): 104%; growth (HOP-62 NSCLC): 99.5%; growth (NCI-H460 lung): 104%; growth (NCI-H522 lung): 89.6%; growth (A549/ATCC NSCLC): 90.5%; growth (786-0 renal): 97.1%; growth (COLO 205 colon): 113%; growth (DU-145 prostate): 103%; growth (MALME-3M melanoma): 99%; growth (MDA-MB-231 breast): 104%; growth (RXF 393 renal): 133%; growth (SF-268 CNS): 98.2%; growth (SF-295 CNS): 97%; growth (UACC-257 melanoma): 102%; growth (M14 melanoma): 96.6%; growth (HCT-15 colon): 96.7%

For `COc1ccc2[nH]cc(/C=C3/C(=O)Nc4ccc(F)cc43)c2c1`, which growth (NCI-H23 lung) is on record?
The growth was 75.8%.

And the growth (NCI-H226 lung)?
Its growth is 91.5%.

What about the growth (NCI-H322M lung) of the same compound?
The growth was 94%.

What about the growth (HOP-62 NSCLC) of the same compound?
The growth was 105%.

What about the growth (NCI-H460 lung) of the same compound?
Its growth is 83.3%.

What about the growth (NCI-H522 lung) of the same compound?
The growth was 81.5%.

And the growth (A549/ATCC NSCLC)?
The growth was 72.3%.

And the growth (786-0 renal)?
The growth was 115%.

And the growth (COLO 205 colon)?
The growth was 97.7%.

What about the growth (DU-145 prostate) of the same compound?
Its growth is 95.3%.

What about the growth (K-562 leukemia) of the same compound?
Its growth is 72.1%.

What about the growth (MDA-MB-231 breast) of the same compound?
The growth was 87.6%.

What about the growth (RXF 393 renal) of the same compound?
The growth was 91.5%.

What about the growth (SF-295 CNS) of the same compound?
The growth was 95.6%.

What about the growth (SF-539 CNS) of the same compound?
The growth was 99.4%.

What about the growth (UACC-257 melanoma) of the same compound?
Its growth is 99.8%.

And the growth (M14 melanoma)?
The growth was 98.2%.

What about the growth (HCT-15 colon) of the same compound?
Its growth is 75.6%.

`Cc1nn(-c2ccc(Cl)cc2)c2nc3c(nc12)C(=O)c1ccccc1-3` was tested. Which growth (NCI-H23 lung) did it give?
The growth was 61.7%.

And the growth (NCI-H226 lung)?
The growth was 32.5%.

What about the growth (NCI-H322M lung) of the same compound?
Its growth is 63.1%.

What about the growth (HOP-62 NSCLC) of the same compound?
Its growth is 51.7%.

And the growth (NCI-H460 lung)?
The growth was 12.6%.

What about the growth (NCI-H522 lung) of the same compound?
The growth was 60.7%.

What about the growth (A549/ATCC NSCLC) of the same compound?
Its growth is 55.8%.

And the growth (786-0 renal)?
The growth was 56.8%.

What about the growth (COLO 205 colon) of the same compound?
The growth was 95.2%.

What about the growth (DU-145 prostate) of the same compound?
Its growth is 77.8%.

And the growth (MALME-3M melanoma)?
The growth was 84.7%.

And the growth (MDA-MB-231 breast)?
Its growth is 52.7%.

What about the growth (RXF 393 renal) of the same compound?
The growth was 45.4%.

And the growth (SF-268 CNS)?
Its growth is 72.4%.

What about the growth (SF-295 CNS) of the same compound?
The growth was 36.4%.

What about the growth (UACC-257 melanoma) of the same compound?
Its growth is 91.5%.

And the growth (HCT-15 colon)?
Its growth is 98.5%.

How did the growth (NCI-H23 lung) turn out when `COc1cc2c(-c3nc4cc(Cl)c(F)cc4s3)cc(=O)oc2c(C)c1OC` was run?
Its growth is -48.6% (active).

And the growth (NCI-H226 lung)?
The growth was -48.8% (active).

What about the growth (NCI-H322M lung) of the same compound?
Its growth is 7.69% (active).

And the growth (HOP-62 NSCLC)?
The growth was -65.7% (active).

What about the growth (NCI-H460 lung) of the same compound?
Its growth is -36.1% (active).

And the growth (NCI-H522 lung)?
Its growth is -83.9% (active).

What about the growth (A549/ATCC NSCLC) of the same compound?
The growth was -53.9% (active).

And the growth (786-0 renal)?
Its growth is -70.2% (active).

And the growth (COLO 205 colon)?
Its growth is -46.6% (active).

What about the growth (DU-145 prostate) of the same compound?
The growth was -85.3% (active).

And the growth (K-562 leukemia)?
Its growth is -22.6% (active).

What about the growth (MDA-MB-231 breast) of the same compound?
The growth was -50.4% (active).

What about the growth (SF-268 CNS) of the same compound?
Its growth is -63.5% (active).

And the growth (SF-295 CNS)?
Its growth is -81.5% (active).

What about the growth (SF-539 CNS) of the same compound?
The growth was -89% (active).

And the growth (UACC-257 melanoma)?
The growth was -77.6% (active).

And the growth (M14 melanoma)?
Its growth is -35.2% (active).

And the growth (HCT-15 colon)?
Its growth is -39.1% (active).

How did the growth (NCI-H23 lung) turn out when `CCCCCCC/C(=N\N=C(N)N)c1ccc(O)cc1` was run?
Its growth is 57.5%.

And the growth (NCI-H226 lung)?
Its growth is -8.37% (active).

What about the growth (NCI-H322M lung) of the same compound?
Its growth is 56.9%.

What about the growth (HOP-62 NSCLC) of the same compound?
The growth was 43.9%.

And the growth (NCI-H460 lung)?
Its growth is 26.7%.

And the growth (NCI-H522 lung)?
The growth was 47.7%.

What about the growth (A549/ATCC NSCLC) of the same compound?
The growth was 51.9%.

What about the growth (786-0 renal) of the same compound?
Its growth is 63.1%.

What about the growth (COLO 205 colon) of the same compound?
Its growth is -88.8% (active).

What about the growth (DU-145 prostate) of the same compound?
Its growth is 53.4%.

What about the growth (MALME-3M melanoma) of the same compound?
The growth was 50.6%.

What about the growth (MDA-MB-231 breast) of the same compound?
Its growth is -22.5% (active).

And the growth (RXF 393 renal)?
The growth was -35.5% (active).

And the growth (SF-268 CNS)?
Its growth is 45%.

And the growth (SF-295 CNS)?
Its growth is 55.7%.

What about the growth (SF-539 CNS) of the same compound?
The growth was 63.5%.

What about the growth (UACC-257 melanoma) of the same compound?
The growth was 27.1%.

What about the growth (M14 melanoma) of the same compound?
Its growth is 24.9%.

And the growth (HCT-15 colon)?
The growth was 64%.

Which results are given for `Cc1nn(-c2ccc(Br)cc2)c2nc3c(nc12)C(=O)C(=O)c1ccccc1-3`?
growth (NCI-H23 lung): 87.2%; growth (NCI-H226 lung): 96.9%; growth (NCI-H322M lung): 104%; growth (HOP-62 NSCLC): 91.7%; growth (NCI-H460 lung): 97.3%; growth (NCI-H522 lung): 98.3%; growth (A549/ATCC NSCLC): 100%; growth (786-0 renal): 102%; growth (COLO 205 colon): 89.6%; growth (DU-145 prostate): 124%; growth (MALME-3M melanoma): 91.2%; growth (MDA-MB-231 breast): 78.7%; growth (RXF 393 renal): 111%; growth (SF-268 CNS): 101%; growth (SF-295 CNS): 97.5%; growth (UACC-257 melanoma): 98.6%; growth (M14 melanoma): 98.2%; growth (HCT-15 colon): 90.5%

What does the source list for `Cc1cc2c(C#N)n3c(c2cc1C)C(=O)C(c1ccccc1)Oc1ccccc1-3` (configuration not stated)?
growth (NCI-H23 lung): 21%; growth (NCI-H226 lung): 34.6%; growth (NCI-H322M lung): 81.8%; growth (HOP-62 NSCLC): 35.7%; growth (NCI-H460 lung): 42.1%; growth (NCI-H522 lung): -35.7% (active); growth (A549/ATCC NSCLC): 4.49% (active); growth (786-0 renal): 41.7%; growth (COLO 205 colon): 56.6%; growth (DU-145 prostate): 64.4%; growth (K-562 leukemia): 12.7%; growth (MDA-MB-231 breast): 58.9%; growth (SF-268 CNS): 35.1%; growth (SF-295 CNS): 14.8%; growth (SF-539 CNS): 74%; growth (UACC-257 melanoma): 44.7%; growth (M14 melanoma): 36.8%; growth (HCT-15 colon): 16.4%

What does the source list for `O=C(Nc1nc(-c2ccccc2)cs1)c1cc(O)c(O)c(O)c1`?
growth (NCI-H23 lung): 59.6%; growth (NCI-H226 lung): 67.9%; growth (NCI-H322M lung): 69.1%; growth (HOP-62 NSCLC): 46.4%; growth (NCI-H460 lung): 34.7%; growth (NCI-H522 lung): -29.4% (active); growth (A549/ATCC NSCLC): 46.2%; growth (786-0 renal): 41.6%; growth (COLO 205 colon): 84.5%; growth (DU-145 prostate): 57.7%; growth (K-562 leukemia): 19.6%; growth (MDA-MB-231 breast): 44%; growth (SF-268 CNS): 43.7%; growth (SF-295 CNS): 58.5%; growth (SF-539 CNS): 42%; growth (UACC-257 melanoma): 80.9%; growth (M14 melanoma): 54.4%; growth (HCT-15 colon): 27.3%
